# AddAB inh: less growth of phage-infected E. coli with AddAB; AID 435030; E. coli expressing H. pylori AddAB, absorbance growth; inhibition, % at 11.9 µM; 0.29% of 330,000 active; in the data active = inhibition above about 12%;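 also: 0% = vehicle wells of infected cells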
# phage Ecoli inh: E. coli growth loss with phage present | inhibition, % at 11.9 µM | growth absorbance | 0.26% of 360,000 active; in the data active = inhibition above about 11%
# Tat transport: inhibitors of E. coli Tat protein transport; AID 488895; E. coli MC4100 TorA-mCherry Tat export, fluorescence; inhibition, % at 10 µM; 0.036% of 340,000 active;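 active = mean replicate inhibition at least 50% and at least half of replicates individually reaching 50%; inconclusive = only one of the two criteria met; inactive = neither criterion met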;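 also: exported cargo escapes ClpAP degradation while cytoplasmic cargo is degraded and loses fluorescence; 0% = median of neutral control wells and 100% = median of NaSCN control wells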
# E coli growth-1: inhibitors of Escherichia coli growth; 0.21% of 330,000 active; AID 1053175; OD600 absorbance (no concentration beside the values); OD600, 23 h; active compounds read low;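 active = OD600 absorbance below the run mean of sample wells minus 3.6 SD, in any replicate, cut at about 0.56 in these data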
# E coli growth-2: bacterial growth inhibition, counter-screen for AddAB inhibitors | inhibition, % at 11.9 µM | E. coli V3065 growth, OD600 absorbance, 18 h | AID 449728 | 0.27% of 330,000 active;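 active = inhibition above the campaign's mean inhibition across all tested compounds plus 3 SD, cut at about 9.9% in these data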;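 also: uninfected addAB+ strain grown without phage in ampicillin broth; 0% = DMSO wells and 100% = ciprofloxacin 0.95 µg/ml wells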
# RecBCD conf: confirmation: growth loss of phage-infected RecBCD+ E. coli (RecBCD inhibitor screen); E. coli V66 + T4 2- phage, growth OD; AID 651982; inhibition, % at 11.9 µM; shares compounds with phage Ecoli inh; 45% of 890 active;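 active = mean inhibition over triplicates exceeding the hit threshold derived in the original primary screen, cut at about 11% in these data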
# Ecoli viability: counter-screen for RecBCD inhibitors: inhibitors of bacterial viability; 29% of 890 active; E. coli viability, absorbance (OD) growth; inhibition, % at 11.9 µM; shares compounds with phage Ecoli inh; in the data active = inhibition above about 20%;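 also: E. coli strain V66 grown with compound alone and no phage infection; 0% = bacteria with DMSO vehicle only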
# AddAB phage OD: growth loss of phage-infected AddAB E. coli, RecBCD counter-screen; shares compounds with phage Ecoli inh; E. coli expressing H. pylori AddAB + T4 phage, OD growth; gene 2 mutant T4, recBCD-deleted host; inhibition, % at 11.9 µM; 45% of 890 active; AID 651984;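 active = mean inhibition above the solvent-only control wells' mean plus 3 SD, cut at about 22% in these data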;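 also: higher means less bacterial growth from phage killing when AddAB is blocked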
# Active calls of the source: *; ? = inconclusive; / = not tested or not shown. Only some compounds are listed: those with a hit (about 0.51% of all), similar ones and a draw of the others.
SMILES,AddAB inh,phage Ecoli inh,Tat transport,E coli growth-1,E coli growth-2,RecBCD conf,Ecoli viability,AddAB phage OD
Cc1nnc(SCC2=C(C(=O)O)N3C(=O)C(NC(=O)Cn4cnnn4)C3SC2)s1 (stereo not given),-3,100*,0,0.062*,-1,104*,106*,1
CCN1/C(=C/c2ccc3cc(C)ccc3[n+]2CC)Sc2cc(C)c(C)cc21,/,12*,-8,0.25*,/,10,9,27*
CCC(C)N=C1CC(C)(C)CC(=O)/C1=C(\O)Cc1ccccc1 (stereo not given),/,/,/,0.69,/,/,/,/
COc1ccccc1NC(=S)NC(NC(=O)c1ccco1)C(Cl)(Cl)Cl (stereo not given),11,11*,-23,0.64,8,2,4,7
CCCc1nc2c(=O)n(C)c(=O)nc-2n(C)n1,/,18*,-48,0.44*,/,16*,16,36*
N#CC(=C(O)CSc1nnc(Cc2cccs2)n1C1CCCCC1)c1nc2ccccc2[nH]1,/,/,/,0.69,/,/,/,/
CCS(=O)(=O)c1ccc(OC)c(N=Nc2ccc(O)c3ncccc23)c1,8,7,-9,0.66,6,/,/,/
CC(C)NC(=S)Nc1ccc(S(=O)(=O)Nc2ncccn2)cc1,2,2,-3,0.69,1,/,/,/
Cn1cc(S(=O)(=O)N2CCc3ccccc32)cc1C(=O)NC1CCCCC1,1,98*,1,0.67,-1,-4,-3,-4
Cc1ccc(/C=C/C(=O)c2c(C)nc3ccccn23)cc1,2,12*,-1,0.68,2,-2,-3,1
CCCCn1c(CNC(=O)Cc2ccccc2)nc2ccccc21,0,100*,-3,0.7,-1,-3,-3,3
O=C(CSc1nc2ncc(Cl)cc2[nH]1)Nc1cccc(F)c1,6,12*,7,0.61,5,7,8,3
CC(CC(=O)Nc1ccc2c(c1)OCCO2)=NNC(=O)c1ccc([N+](=O)[O-])cc1Cl,/,/,/,0.7,/,/,/,/
O=C(N/N=C/c1sc2ccccc2c1O)c1cccc2ccccc12,6,13*,-3,/,-1,5,11,7
CCN1C(=O)C2C(c3ccc(C)cc3)N3C(=O)N(c4cccc(Br)c4)C(=O)[C@@]3(Cc3ccccc3)C2C1=O (stereo not given in full),/,/,/,0.66,/,/,/,/
C[n+]1c(-c2ccc(C=NNC(=O)c3ccc(C(=O)NN=Cc4ccc(-c5cn6ccccc6[n+]5C)cc4)cc3)cc2)cn2ccccc21,/,57*,50*,/,/,78*,76*,80*
O=C(Cn1cnc2ccccc2c1=O)Nc1ccc2c(c1)OCO2,1,5,2,0.68,2,/,/,/
CC(=O)NCCCc1nc2ccccc2n1Cc1ccccc1F,3,22*,1,0.65,1,-2,-1,-1
Cc1cc(C)cc(N=C2NC(=O)/C(=C/c3cccs3)S2)c1,0,3,6,0.69,-4,/,/,/
Cc1ccc(S(=O)(=O)N2CCOCC2)cc1NC(=O)CNCc1ccc(Cl)cc1Cl,1,12*,-4,0.7,-1,1,1,5
COc1ccc(NN=C(C#N)C(=N)SCc2ccccc2)cc1,/,/,/,0.6,/,/,/,/
O=C(Cn1c(=O)oc2cc(S(=O)(=O)N3CCCCCC3)ccc21)NC1CCCCCCC1,-2,2,-15,0.79,-1,/,/,/
CCOc1ccc(C=NNC(=O)c2ccoc2C)cc1OC,/,/,/,0.67,/,/,/,/
COc1cc(-c2nnc(COC(=O)c3ccc([N+](=O)[O-])o3)o2)cc(OC)c1OC,/,12*,/,/,/,-2,0,14
O=C(NC1C2CC3CC(C2)CC1C3)c1ccc2c(c1)OCO2 (stereo not given),3,-3,5,0.66,-1,/,/,/
SMILES,AddAB inh,phage Ecoli inh,Tat transport,E coli growth-1,E coli growth-2,RecBCD conf,Ecoli viability,AddAB phage OD
Cc1cn([C@H]2C=C[C@@H](CO)O2)c(=O)[nH]c1=O,7,22*,4,0.65,3,16*,7,51*
COc1ccc2cc(C(=O)N/N=C/c3sc4ccccc4c3O)ccc2c1,10,23*,-5,/,12*,14*,18,19
O=C(NCc1ccccc1)c1sc(=S)n2c1[nH]c(=O)c1ccccc12,4,15*,-4,0.72,-2,-2,-2,-10
COc1ccc(OC)c(C2C/C(=N/O)C(C)C(c3cc(OC)ccc3OC)N2)c1 (stereo not given),/,1,-1,/,/,/,/,/
O=C(NN=C1SCC(=O)N1Cc1ccco1)c1ccccc1F,/,/,/,0.65,/,/,/,/
O=C(CSc1ccc(-c2ccccn2)nn1)c1ccc([N+](=O)[O-])cc1,7,12*,-4,0.66,5,-1,0,5
Cc1cccc(/C=C/C(=O)c2cc(Br)ccc(=O)c2O)c1,8,17*,-1,0.67,6,6,7,5
O=C(Cn1ccccc1=S)c1ccc(Cl)c(Cl)c1,8,3,/,0.62,3,/,/,/
Oc1c(C(c2ccccn2)N2CCCCC2)cc(Cl)c2cccnc12 (stereo not given),0,10,-2,0.65,-1,/,/,/
CCOC(=O)c1c(N=Cc2cc([N+](=O)[O-])ccc2O)sc(C)c1C,/,/,/,0.64,/,/,/,/
c1ccc(CSc2ccc(-c3ccccn3)nn2)cc1,6,11*,-5,0.68,8,5,7,12
CC(=O)c1cccc(NC(=O)CSc2ccc(-c3ccccn3)nn2)c1,11,11*,2,0.61,6,4,3,18
COc1ccc(N(C)S(=O)(=O)c2ccc(Cl)c(C(=O)NNC(=O)c3ccccc3O)c2)cc1,/,12*,-5,0.63,/,4,5,10
Oc1c(Cl)cc(Cl)c2cccnc12,/,43*,5,0.071*,/,55*,62*,51*
CC(=O)c1cn(CC(=O)Nc2ccccc2)c2ccccc12,14*,12*,-2,0.69,11*,5,9,2
Nc1ccc(S(=O)(=O)Nc2ncccn2)cc1,2,11*,-2,0.61,1,6,3,13
C#CCNC(=O)C1=CC(c2ccc(Br)cc2)CC(OCc2ccc(CO)cc2)O1 (stereo not given),/,/,/,0.68,/,/,/,/
COc1ccc(Cn2c(O)c(/C=N/NC(=O)c3cccnc3)c3ccccc3c2=O)cc1,/,15*,4,0.66,/,8,10,14
Oc1ccc(Cc2ccccc2)c2cccnc12,/,15*,/,0.64,/,6,11,17
Fc1cccc(F)c1C=NNc1ccccn1,/,/,/,0.62,/,/,/,/
c1ccc(-c2cc3c(ccc4nonc43)nn2)cc1,4,0,-1,0.66,2,/,/,/
CC(=O)NC(c1ccc(Cl)cc1Cl)c1ccc2cccnc2c1O (stereo not given),/,24*,-19,/,/,17*,20*,21
Cc1cc(=O)[nH]c(N=N/C(=N/Nc2ccc(O)cc2)c2ccccc2)n1,6,21*,-1,/,8,19*,17,79*
CCN(CC)c1ccc(/C=N/Nc2nc3ccccc3[nH]2)c(O)c1,-1,15*,-7,/,2,8,13,16
Clc1cnc(NN=Cc2ccncc2)c(Cl)c1,/,/,/,0.7,/,/,/,/
CC1Cc2ccccc2N1C(=O)CCn1c(=O)oc2ccccc21 (stereo not given),-1,99*,10,0.66,0,-7,-7,-2

# High-throughput results (PubChem BioAssay)
